Source: PubChem
This is a sample that favours compounds with a hit; in the whole collection about 3.8% have one here.
Nrf2 inh = Nrf2 pathway inhibition | A549 ARE-Fluc reporter, luciferase luminescence, 18-24 h | Potency, µM (series often up to 46 µM), for inactives: top-dose activity change, negative = inhibition, usual class: inhibitors | hit rate 2.1% among 360,000; also: % is scaled to controls: 0 for no effect and ±100 for the full control effect; nearly all actives have a fitted effect of over 60% in size
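Quantitative HTS in A549 cells stably bearing an antioxidant response element-firefly luciferase construct. Inhibition of Nrf2-driven transcription was scored by luminescence after 18-24 h of compound exposure at 37 °C.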
mIDH1 inhibitor = human IDH1 R132H inhibition; O75874; IDH1-R132H enzyme, NADPH consumption, diaphorase/resazurin fluorescence; Potency, µM (titrated, usually from 76.6 µM), inactives show top-dose activity change, negative = inhibition, most hits filed as inhibitors; hit rate 0.093% among 390,000; also: % is scaled to controls: 0 for no effect and ±100 for the full control effect; nearly all actives have a fitted effect of over 65% in size
Target sequence (O75874 whole entry R132H, stated change not applied): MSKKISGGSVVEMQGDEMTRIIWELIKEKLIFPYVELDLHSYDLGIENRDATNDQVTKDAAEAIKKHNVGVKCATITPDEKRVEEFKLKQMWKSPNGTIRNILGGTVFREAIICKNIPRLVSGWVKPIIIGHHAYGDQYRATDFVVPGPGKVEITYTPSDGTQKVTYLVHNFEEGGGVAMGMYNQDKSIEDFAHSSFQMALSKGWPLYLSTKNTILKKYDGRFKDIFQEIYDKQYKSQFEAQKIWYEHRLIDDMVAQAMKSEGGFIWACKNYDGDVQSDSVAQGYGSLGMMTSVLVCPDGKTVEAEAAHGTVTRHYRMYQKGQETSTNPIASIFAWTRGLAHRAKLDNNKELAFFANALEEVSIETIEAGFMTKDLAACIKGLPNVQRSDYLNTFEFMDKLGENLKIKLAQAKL
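IDH1-R132H (0.5 ug/mL) preincubated 30 min with compound, then NADPH (0.016 mM) and alpha-KG (2 mM) added; 80 min at RT, pH 7.5. Remaining NADPH coupled via diaphorase/resazurin to fluorescence (540/590 nm); concentration-response curves normalized to no-enzyme control.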
Nrf2 ARE act = activates Nrf2 signaling | AREc32 ARE-luciferase reporter (MCF7-derived line), luminescence, 24 h | Potency, µM (titrated, usually from 46.1 µM), for inactives: at the highest dose activation, most hits filed as activators | hit rate 0.31% among 410,000 | AID 624171; also: % of control where 0% means no effect; nearly all actives have a fitted effect of over 65% in size
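AREc32_Fluc, 1000 cells/well, OPTI-MEM + 5% FBS, o/n 37 deg C 5% CO2; 23 nL cpd by pin tool, 24 hr; Steady-Glo 30 min RT, luminescence.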
A549 viability = kills or reduces viability of A549 cells in Nrf2 counter-screen; hit rate 0.16% among 390,000; Potency, µM (top dose mostly 46 µM), without a hit: at the highest dose activity change, negative = cytotoxicity, most hits filed as inhibitors; A549 ARE-Fluc cells, CellTiter-Fluor viability, 18-24 h; also: % is scaled to controls: 0 for no effect and ±100 for the full control effect
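Cytotoxicity counterscreen: CellTiter-Fluor fluorescence was measured in A549 ARE_Fluc cells after 18-24 h of compound exposure in a concentration series. The subsequent BugLite luminescent read reports ARE-luciferase activity.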
ELG1 DNA repair = inhibitors of ELG1-dependent DNA repair in HEK293T cells | HEK293T ELG1-luciferase reporter, luminescence, 16 h; DNA damage induced by 5-fluorouridine | hit rate 2.3% among 330,000 | Potency, µM (titrated, usually from 46.1 µM), without a hit: at the highest dose activity change, negative = inhibition, hits mostly inhibitors; also: % is scaled to controls: 0 for no effect and ±100 for the full control effect; nearly all actives have a fitted effect of over 55% in size
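Cells (2,000 per well) received 5-fluorouridine plus test compound or DMSO and were incubated 16 hr at 37 °C, 5% CO2. Luciferase activity was read by luminescence 30 min after ONE-Glo addition; signal suppression marked inhibition of damage-induced ELG1 function.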
ELG1 FLuc counter = luciferase inhibition in cell-free luciferin readout for ELG1 hits | hit rate 3% among 350 | Potency, µM (titrated, usually from 46.1 µM), without a hit: at the top dose activity change, negative = inhibition, most hits filed as inhibitors | cell-free firefly luciferase luminescence counter-screen, ViewLux | shares compounds with ELG1 DNA repair; also: % is scaled to controls: 0 for no effect and ±100 for the full control effect
ELG1 Luc conf = inhibits ELG1-dependent DNA repair in HEK293T cells, confirmed. HEK293T ELG1-luciferase levels, luminescence; cells co-treated with 5-fluorouridine. Potency, µM (series often up to 46.1 µM), for the others: at the highest dose activity change, negative = inhibition, actives largely listed as inhibitors. shares compounds with ELG1 DNA repair. hit rate 68% among 670; also: % is scaled to controls: 0 for no effect and ±100 for the full control effect; nearly all actives have a fitted effect of over 55% in size
ELG1-Luc MMS = MMS-stimulated human ELG1 repair inhibition, confirmed; shares compounds with ELG1 DNA repair; HEK293T luciferase-tagged ELG1 level, MMS stimulated; Potency, µM (doses to about 46.1 µM), inactives show top-dose activity change, negative = inhibition, usual class: inhibitors; hit rate 53% among 670; AID 624249; also: % is scaled to controls: 0 for no effect and ±100 for the full control effect; nearly all actives have a fitted effect of over 60% in size
ELG1 5FU viab = confirmation of ELG1 repair inhibitors: viability with 5FU; shares compounds with ELG1 DNA repair; cell viability with 5-FU, ELG1-dependent repair; Potency, µM (titrated, usually from 46.1 µM), without a hit: top-dose activity change, negative = viability loss, usual class: cytotoxic; 670 tested, under 10 active;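 also: ELG1-luc HEK293T cells cotreated with 5-fluorouridine at 10 µM final; viability measured 16 h after compound addition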
ELG1 MMS cell = confirmation of ELG1 repair inhibitors: viability with MMS; shares compounds with ELG1 DNA repair; Cell viability with MMS, ELG1-dependent DNA repair; Potency, µM (highest dose often 46.1 µM), for the others: at the highest dose activity change, negative = viability loss, most hits filed as cytotoxic; hit rate 33% among 670;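 also: ELG1-luc HEK293T cells co-treated with 10 µM MMS; viability read 16 h after compound addition; % is scaled to controls: 0 for no effect and ±100 for the full control effect; nearly all actives have a fitted effect of over 60% in size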
ELG1 unstim viab = affects unstimulated cell viability, ELG1 hit counter-screen | AID 624252 | Potency, µM (titrated, usually from 45.9 µM), for inactives: top-dose activity change, negative = loss of viability, usual class: cytotoxic | hit rate 8% among 900 | shares compounds with ELG1 DNA repair | cell viability counter-screen, unstimulated, luminescence;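 also: compound exposure lasted 16 hours before reading; % is scaled to controls: 0 for no effect and ±100 for the full control effect; nearly all actives have a fitted effect of over 55% in size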
FLuc enzyme = firefly luciferase inhibition counter-screen. shares compounds with ELG1 DNA repair. purified firefly luciferase, luminescence counter-screen. Potency, µM (highest dose often 57.5 µM), for inactives: top-dose activity, negative = inhibition, usual class: inhibitors. hit rate 10% among 350. AID 624253; also: % is scaled to controls: 0 for no effect and ±100 for the full control effect
* = called active by the depositor; ? = inconclusive; . = not tested or not shown. Calls follow the shape of the dose curve; as a rule, active = well fitted curve in the direction sought with a large enough effect; inconclusive = small, poorly fitted or top-dose-only effect, or another doubt; inactive = no such curve, though single readings can be large; an effect the other way counts as inactive or inconclusive. Potency is read from the fitted curve at half-maximal effect.

SMILES	Nrf2 inh	mIDH1 inhibitor	Nrf2 ARE act	A549 viability	ELG1 DNA repair	ELG1 Luc conf	ELG1-Luc MMS	ELG1 5FU viab	ELG1 MMS cell	ELG1 unstim viab	others
CC1CC(C)(C)CC2(C1)NC(=O)N(CC(=O)N1CCN(S(=O)(=O)c3cccs3)CC1)C2=O (stereo not drawn)	-4%	-9%	-1%	-2%	-3%	.	.	.	.	.
O=C(Nc1cccc(Cl)c1)c1ccc2nc(CCc3ccccc3)oc2c1	.	10%	0%	1%	.	.	.	.	.	.
O=C(CCCl)Nc1cccc2cccnc12	1%	.	.	-12%	.	.	.	.	.	.
COc1ccc(-c2oc(=O)c3cc(OC)c(OC)cc3c2/C=C/c2cccc([N+](=O)[O-])c2)cc1	-6%	-11%	3%	5%	1.6µM*	?	22%	1%	?	-11%
COc1ccc(NC(=O)CN(C)S(=O)(=O)c2ccc3c(c2)c(=O)n(C)c(=O)n3C)cc1	-4%	15%	0%	0%	-11%	.	.	.	.	.
COc1ccc(CN2CCN(C(=O)c3cccc4ccccc34)CC2)cc1Br	14%	1%	0%	-5%	?	.	.	.	.	.
O=C(COc1ccc2ccc(=O)oc2c1)N1CCN(C(=O)C2COc3ccccc3O2)CC1 (stereo not drawn)	-17%	-7%	0%	-4%	1.5µM*	2.8µM*	14%	?	0%	-1%
CCCCCn1c(=O)[nH]c2cc(C(=O)N3CCN(Cc4ccc5c(c4)OCO5)CC3)ccc2c1=O	0.82µM*	2%	1%	?	0.46µM*	?	0.22µM*	-6%	0.22µM*	?	ELG1 FLuc counter=-18%;FLuc enzyme=-12%
COC(=O)[C@@]12CCCCN1[C@H](c1ccc(-c3ccc(OC)cc3)cc1)[C@@H]1C(=O)N(C)C(=O)[C@@H]12	?	0%	0%	-15%	?	.	.	.	.	.
CCOC(=O)CCSc1nc(N2CCOCC2)c2c(c1C#N)CC(C)(C)OC2	-24%	0%	0%	3%	1µM*	4.5µM*	9%	?	11%	1%	ELG1 FLuc counter=14%;FLuc enzyme=3%
N#C/C(=C\c1cccnc1)c1ccccn1	3%	2%	3%	-1%	?	.	.	.	.	4%	ELG1 FLuc counter=44%;FLuc enzyme=-3%
COC(=O)c1ccc(NC(=O)CN(Cc2ccccc2)S(=O)(=O)c2ccc(Cl)cc2)cc1	?	-5%	0%	2%	.	.	.	.	.	.
